# High-throughput results (PubChem BioAssay)
# PPARg SRC-3 ag = agonists of human PPARgamma SRC-3 coactivator recruitment. P37231. biochemical PPARgamma/SRC-3 coactivator recruitment assay. activation, % at 8 µM. actives 0.26% (n = 200,000). AID 731; in the data active = activation above about 23%;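 note: 0% = DMSO and 100% = reference agonist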
# Target sequence (P37231 whole entry, looked up): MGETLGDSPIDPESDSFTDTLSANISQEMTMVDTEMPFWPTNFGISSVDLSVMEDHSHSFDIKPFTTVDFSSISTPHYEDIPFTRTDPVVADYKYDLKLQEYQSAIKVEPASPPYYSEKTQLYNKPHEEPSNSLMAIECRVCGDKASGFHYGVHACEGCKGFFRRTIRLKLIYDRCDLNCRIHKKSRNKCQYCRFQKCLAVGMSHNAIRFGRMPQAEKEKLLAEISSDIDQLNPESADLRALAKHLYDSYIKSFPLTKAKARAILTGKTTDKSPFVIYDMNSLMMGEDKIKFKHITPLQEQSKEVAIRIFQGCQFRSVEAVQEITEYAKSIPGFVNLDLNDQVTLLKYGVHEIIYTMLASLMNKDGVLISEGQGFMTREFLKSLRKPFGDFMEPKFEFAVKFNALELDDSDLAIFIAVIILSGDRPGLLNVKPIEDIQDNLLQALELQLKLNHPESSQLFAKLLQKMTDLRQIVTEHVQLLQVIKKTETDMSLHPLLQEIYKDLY
# SRC1 TRFRET art = flags TR-FRET format artefacts in PPARgamma SRC-1 recruitment agonist screen. actives 0.34% (n = 99,000). TR-FRET detection artefact counter-screen, emission ratio; active compounds read high. AID 1051. TR-FRET ratio at 8 µM; in the data active = TR-FRET ratio above about 2300
# PPARg SRC1 recr = promotes SRC-1 coactivator recruitment by human PPARgamma | P37231 | PPARgamma-SRC-1 coactivator recruitment biochemical assay | activation, % at 8 µM | actives 0.41% (n = 200,000); in the data active = activation above about 19%;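 note: 0% = DMSO and 100% = reference agonist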
# PPARg SRC2 recr = PPARgamma-driven SRC-2 recruitment agonism | P37231 | PPARgamma LBD-SRC-2 recruitment, biochemical | activation, % at 8 µM | actives 0.34% (n = 200,000) | AID 1032;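 note: 0% = vehicle and 100% = reference agonist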
# TR-FRET SRC-2 ct = flags TR-FRET format artefacts in PPARgamma SRC-2 recruitment agonist screen | TR-FRET artefact counter-screen; active compounds read high | TR-FRET ratio at 8 µM | actives 0.4% (n = 200,000); in the data active = TR-FRET ratio above about 2000
# SRC3 TRFRET art = TR-FRET artefact, counter-screen to PPARgamma/SRC-3 agonist assay. PPARgamma/SRC-3 format; active compounds read high. TR-FRET ratio at 8 µM. actives 0.39% (n = 99,000). AID 1048; in the data active = TR-FRET ratio above about 2000
# PPARg SRC2 conf = confirmation of agonists of SRC-2 recruitment by human PPARgamma. actives 52% (n = 790). shares compounds with PPARg SRC-3 ag. biochemical SRC-2 recruitment by PPARgamma. activation, % at 8 µM;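 note: 0% = vehicle alone and 100% = reference agonist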
# PPARg SRC1 ag = confirmation of agonists of SRC-1 recruitment by human PPARgamma. shares compounds with PPARg SRC-3 ag. PPARgamma–SRC-1 coactivator recruitment biochemical assay. activation, % at 8 µM. actives 43% (n = 790). AID 1300; in the data active = activation above about 20%;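 note: 0% = vehicle wells and 100% = reference agonist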
# PPARg SRC3 ag = confirmation of agonists of SRC-3 recruitment by human PPARgamma. actives 29% (n = 790). activation, % at 8 µM. shares compounds with PPARg SRC-3 ag. biochemical PPARgamma-SRC-3 coactivator recruitment, agonist mode. AID 1301; in the data active = activation above about 24%;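 note: 0% = vehicle wells and 100% = reference agonist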
# * marks the source's active call; other numbers are inactive results; · = no result shown. In the library only some 0.84% were active in any assay of this set; here they are far more common. Cut-off read from the data, not from the text of the source, unless noted: active = activation above about 22%; inactive = the rest.
SMILES,PPARg SRC-3 ag,SRC1 TRFRET art,PPARg SRC1 recr,PPARg SRC2 recr,TR-FRET SRC-2 ct,SRC3 TRFRET art,PPARg SRC2 conf,PPARg SRC1 ag,PPARg SRC3 ag
Cc1[nH]n(-c2ccc([N+](=O)[O-])cc2)c(=O)c1C=NCCc1c(C)[nH]c2ccccc12,-2,1549,-1,2,1683,1705,·,·,·
O=C(c1cc2c(s1)-c1ccccc1OC2)N1CCN(c2ccccn2)CC1,30*,·,30*,22*,2008*,·,34*,30*,20
CCNC(=O)c1ccccc1SCc1ccccc1,1,1740,-3,2,1479,1473,·,·,·
Cc1cccc[n+]1C1C(c2ccccc2)C(C#N)=C(C(=C=[N-])C#N)NC1(O)C1CC1 (configuration not stated),29*,·,15,26*,2096*,·,30*,20*,19
CCCOC(=O)c1ccc(Cl)c(NC(=O)c2cccnc2)c1,-2,1509,1,-3,1627,1517,·,·,·
COc1ccnc(Oc2ccc(F)cc2)c1C(=O)N/C=N/OCc1ccccc1,2,1740,13,2,1537,1832,·,·,·
O=C(CSc1ncnc2c1oc1ccccc12)Nc1cccc(F)c1,43*,·,25*,22*,1746,·,30*,24*,20
S=c1nc[nH]c2c1[nH]c1ccccc12,48*,·,29*,38*,2670*,·,15,5,11
CCOC(=O)c1sc2ncnc(NCc3ccco3)c2c1C,30*,·,9,23*,1926,·,19,16,10
C#CCn1c(=NC(=O)c2ccc(Br)s2)sc2cccc(OC)c21,33*,·,24*,30*,4015*,·,46*,32*,26*
Cc1cc(C)nc(-n2nc(C)cc2NC(=O)CN2CCc3ccccc3C2)n1,-4,·,-3,-2,1463,·,·,·,·
O=C(CSc1ncnc2c1oc1ccccc12)Nc1cccc(C(F)(F)F)c1,29*,·,21*,35*,2069*,·,30*,20*,18
Cc1ccc(-c2csc(NC(=O)c3cccc(S(=O)(=O)N4CCN(C)CC4)c3)n2)cc1,-4,1995,4,5,1523,1730,·,·,·
CN1C(=O)/C(=C/C=C2\SCCN2C)N(C)C1=S,20,1709,23*,5,1893,1670,13,12,12
Oc1ccc(-c2nc3ccc4ccccc4c3c3c2CCC3)cc1O,3,1680,-1,-4,1382,1469,·,·,·
O=C(c1ccccc1)c1sc(N2CCCCCC2)nc1-c1ccccc1,23,·,19*,7,1948,·,16,13,8
CCN1CCCC1CNC(=O)CSc1cc(=O)n(C)c2cc(Cl)ccc12 (configuration not stated),57*,·,50*,52*,2477*,·,39*,28*,27*
Cc1ccc(CN2C(=O)C3CCCN3c3ccc(C#N)cc32)cc1 (configuration not stated),29*,·,7,16,1578,·,12,14,8
O=C(C1=C(O)C(=O)N(CCCN2CCOCC2)C1c1ccncc1)c1cc2ccccc2o1 (configuration not stated),7,2425*,23*,21,1889,2068*,25*,16,16
Cc1cn(S(=O)(=O)c2ccc(Br)c3ccccc23)cn1,52*,·,31*,49*,2712*,·,40*,26*,28*
OCCC1CN(CCCn2cccn2)CCN1C1CCCCC1 (configuration not stated),3,1615,-1,-2,1503,1814,·,·,·
Cc1cc(SCC(=O)c2ccc3c(c2)OCO3)nc2ccccc12,44*,·,20*,37*,3038*,·,70*,57*,47*
Cc1ccc(OCC(=O)NS(=O)(=O)c2ccccc2)cc1,7,1979,11,-2,1545,1655,·,·,·
Cc1cccc(NC(=O)CSc2c3c(nc4ccccc24)CCC3)n1,5,1807,-3,7,1518,1583,·,·,·
Cc1onc(-c2ccccc2Cl)c1C(=O)Nc1nnc(-c2ccc(F)cc2)s1,32*,·,17,22*,1917,·,17,10,11
SMILES,PPARg SRC-3 ag,SRC1 TRFRET art,PPARg SRC1 recr,PPARg SRC2 recr,TR-FRET SRC-2 ct,SRC3 TRFRET art,PPARg SRC2 conf,PPARg SRC1 ag,PPARg SRC3 ag
O=C(COC(=O)c1ccccc1NC(=O)c1ccco1)NC1CCS(=O)(=O)C1 (configuration not stated),-1,1617,-2,7,1513,1476,·,·,·
C=CCc1cc2c(oc(=O)c3ccccc32)c(C)c1O,19,2491*,28*,26*,2206*,2419*,21,13,14
CN1CCN(c2ccc(C(=O)NC3CCCCC3)cc2[N+](=O)[O-])CC1,2,1614,2,4,1501,1282,·,·,·
Cc1ccccc1C(=O)Nc1nnc(-c2ccco2)s1,11,2497*,24*,16,2099*,1974,42*,36*,26*
Cc1ccc(/C=N/NC(=O)c2ccoc2C)s1,1,1649,8,-6,1445,1691,·,·,·
Clc1ccc2nc(-c3ccc4c(c3)OCO4)cn2c1,4,1809,1,2,1519,1526,·,·,·
COc1ccc(C2CCCN2C(=O)Nc2ccccc2)cc1OC (configuration not stated),-13,·,-1,-4,1370,·,·,·,·
O=c1[nH]cc(NCCNc2ncc(C(F)(F)F)cc2Cl)c(=O)[nH]1,2,1823,-3,1,1526,1766,·,·,·
CC(C)CSC1=NSC2=NC(=O)/C(=C\c3coc4ccccc4c3=O)C(=N)N12,12,1912,7,5,1797,1817,·,·,·
Cc1c(C(=O)C(=O)NCC2CCCO2)c2ccccc2n1C (configuration not stated),-1,1692,2,3,1642,1512,·,·,·
Cc1ccc(N(C(C)C(=O)NCc2ccncc2)S(C)(=O)=O)cc1C (configuration not stated),-1,1979,3,3,1746,1797,·,·,·
O=C(NCCC1=CCCCC1)Nc1ccc2nsnc2c1,12,2164,28*,27*,1887,1916,16,13,10
C/C(=N/NS(=O)(=O)c1ccc(Cl)cc1)c1cccc(NC(=O)c2ccc(Cl)cc2Cl)c1,-1,·,18,24*,1666,·,7,8,5
O=C(Cn1nc(Cl)nc1Cl)c1cc2ccccc2oc1=O,-14,·,2,0,1663,·,·,·,·
NS(=O)(=O)c1ccc(CNC(=O)c2cc(-c3ccccn3)nc3ccc(Cl)cc23)cc1,54*,3155*,63*,64*,2879*,3729*,33*,27*,18
COc1ccc(N=Cc2sc(O)c3ccccc23)cc1,26*,·,22*,28*,1635,·,8,9,6
